Reference: ChEMBL document CHEMBL1961873, “Compounds: GSK PKIS; Assays: Nanosyn kinase panel” (2012)

Columns and labels:
[1] = biological target: T1, Inhibitor of nuclear factor kappa-B kinase subunit epsilon (Homo sapiens) (UniProt Q14164); conditions: at 1 µM;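 also: reported values are averaged percent inhibition figures against human IKKε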
T1 sequence (whole entry): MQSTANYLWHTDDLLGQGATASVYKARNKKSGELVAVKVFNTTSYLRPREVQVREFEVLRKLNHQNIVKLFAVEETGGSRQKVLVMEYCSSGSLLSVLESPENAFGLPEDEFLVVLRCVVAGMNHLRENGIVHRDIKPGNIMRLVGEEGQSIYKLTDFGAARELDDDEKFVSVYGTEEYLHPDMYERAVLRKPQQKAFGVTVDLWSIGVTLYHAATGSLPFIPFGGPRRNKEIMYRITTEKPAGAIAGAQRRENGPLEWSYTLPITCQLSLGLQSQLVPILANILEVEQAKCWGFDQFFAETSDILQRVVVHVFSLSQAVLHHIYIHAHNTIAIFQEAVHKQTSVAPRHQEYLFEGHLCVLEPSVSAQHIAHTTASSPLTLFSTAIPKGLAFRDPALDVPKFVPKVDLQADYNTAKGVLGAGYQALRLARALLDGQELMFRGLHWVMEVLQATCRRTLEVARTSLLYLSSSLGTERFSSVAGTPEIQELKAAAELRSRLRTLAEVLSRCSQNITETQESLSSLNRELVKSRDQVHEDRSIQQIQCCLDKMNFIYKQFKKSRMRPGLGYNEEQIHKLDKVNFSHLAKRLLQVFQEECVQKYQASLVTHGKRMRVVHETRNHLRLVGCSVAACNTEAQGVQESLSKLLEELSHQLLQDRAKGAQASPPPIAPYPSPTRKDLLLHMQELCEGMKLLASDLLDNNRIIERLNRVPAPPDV

[2] = biological target: T2, Serine/threonine-protein kinase Nek1 (Homo sapiens) (UniProt Q96PY6); conditions: at 0.1 µM
T2 sequence (whole entry): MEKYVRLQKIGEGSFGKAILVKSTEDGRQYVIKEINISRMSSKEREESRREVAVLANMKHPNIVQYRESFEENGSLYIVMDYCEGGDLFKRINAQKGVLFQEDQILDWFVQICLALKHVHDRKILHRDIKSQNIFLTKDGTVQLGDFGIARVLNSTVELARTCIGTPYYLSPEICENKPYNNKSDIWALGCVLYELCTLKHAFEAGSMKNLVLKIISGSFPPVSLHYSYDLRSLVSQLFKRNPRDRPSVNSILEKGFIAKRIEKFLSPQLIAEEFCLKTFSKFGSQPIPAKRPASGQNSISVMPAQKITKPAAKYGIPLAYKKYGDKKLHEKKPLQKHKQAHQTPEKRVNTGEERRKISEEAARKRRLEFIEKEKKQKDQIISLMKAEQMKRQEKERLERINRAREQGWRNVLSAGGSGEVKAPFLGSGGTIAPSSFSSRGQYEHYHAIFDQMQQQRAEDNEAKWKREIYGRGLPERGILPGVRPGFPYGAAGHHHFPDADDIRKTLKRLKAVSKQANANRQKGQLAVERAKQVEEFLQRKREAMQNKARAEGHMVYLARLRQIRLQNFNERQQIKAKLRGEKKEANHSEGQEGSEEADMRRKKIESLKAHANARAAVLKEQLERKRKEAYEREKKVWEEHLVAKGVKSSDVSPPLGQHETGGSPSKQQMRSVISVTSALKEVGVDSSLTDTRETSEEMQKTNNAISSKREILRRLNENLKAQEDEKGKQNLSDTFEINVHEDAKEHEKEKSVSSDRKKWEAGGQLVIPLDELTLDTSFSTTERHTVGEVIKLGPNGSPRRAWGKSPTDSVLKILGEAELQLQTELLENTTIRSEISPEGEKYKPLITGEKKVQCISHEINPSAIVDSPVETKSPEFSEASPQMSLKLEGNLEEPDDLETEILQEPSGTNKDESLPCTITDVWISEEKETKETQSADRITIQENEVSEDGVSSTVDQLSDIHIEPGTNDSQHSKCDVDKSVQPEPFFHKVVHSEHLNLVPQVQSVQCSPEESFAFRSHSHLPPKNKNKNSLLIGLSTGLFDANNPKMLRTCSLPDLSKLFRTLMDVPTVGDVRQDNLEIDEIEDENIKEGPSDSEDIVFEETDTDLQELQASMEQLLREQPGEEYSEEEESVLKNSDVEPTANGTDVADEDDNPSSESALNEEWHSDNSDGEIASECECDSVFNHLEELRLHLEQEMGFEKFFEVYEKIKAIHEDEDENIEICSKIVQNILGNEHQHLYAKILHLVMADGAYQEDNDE

[3] = biological target: T2, Serine/threonine-protein kinase Nek1 (Homo sapiens); conditions: at 1 µM
[4] = biological target: T3, Serine/threonine-protein kinase Nek2 (Homo sapiens) (UniProt P51955); conditions: at 0.1 µM
T3 sequence (whole entry): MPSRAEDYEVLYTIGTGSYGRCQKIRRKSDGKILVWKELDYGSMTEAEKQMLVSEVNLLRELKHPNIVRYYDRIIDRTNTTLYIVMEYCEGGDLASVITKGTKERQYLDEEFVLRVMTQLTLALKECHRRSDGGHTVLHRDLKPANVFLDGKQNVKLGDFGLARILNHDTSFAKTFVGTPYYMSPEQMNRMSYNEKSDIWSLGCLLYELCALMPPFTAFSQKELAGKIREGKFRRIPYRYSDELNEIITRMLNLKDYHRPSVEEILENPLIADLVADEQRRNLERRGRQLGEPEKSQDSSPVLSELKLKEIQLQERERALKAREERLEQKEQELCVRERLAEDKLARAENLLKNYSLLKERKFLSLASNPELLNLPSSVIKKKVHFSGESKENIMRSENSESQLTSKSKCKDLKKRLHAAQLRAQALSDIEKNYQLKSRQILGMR

[5] = biological target: T3, Serine/threonine-protein kinase Nek2 (Homo sapiens); conditions: at 1 µM
[6] = biological target: Serine/threonine-protein kinase Nek6 (Homo sapiens) (UniProt Q9HC98); conditions: at 0.1 µM
[7] = biological target: Serine/threonine-protein kinase Nek6 (Homo sapiens) (UniProt Q9HC98); conditions: at 1 µM
[8] = biological target: Serine/threonine-protein kinase Nek7 (Homo sapiens) (UniProt Q8TDX7); conditions: at 0.1 µM
[9] = biological target: Serine/threonine-protein kinase Nek7 (Homo sapiens) (UniProt Q8TDX7); conditions: at 1 µM
[10] = biological target: T4, Serine/threonine-protein kinase Nek9 (Homo sapiens) (UniProt Q8TD19); conditions: at 0.1 µM
T4 sequence (whole entry): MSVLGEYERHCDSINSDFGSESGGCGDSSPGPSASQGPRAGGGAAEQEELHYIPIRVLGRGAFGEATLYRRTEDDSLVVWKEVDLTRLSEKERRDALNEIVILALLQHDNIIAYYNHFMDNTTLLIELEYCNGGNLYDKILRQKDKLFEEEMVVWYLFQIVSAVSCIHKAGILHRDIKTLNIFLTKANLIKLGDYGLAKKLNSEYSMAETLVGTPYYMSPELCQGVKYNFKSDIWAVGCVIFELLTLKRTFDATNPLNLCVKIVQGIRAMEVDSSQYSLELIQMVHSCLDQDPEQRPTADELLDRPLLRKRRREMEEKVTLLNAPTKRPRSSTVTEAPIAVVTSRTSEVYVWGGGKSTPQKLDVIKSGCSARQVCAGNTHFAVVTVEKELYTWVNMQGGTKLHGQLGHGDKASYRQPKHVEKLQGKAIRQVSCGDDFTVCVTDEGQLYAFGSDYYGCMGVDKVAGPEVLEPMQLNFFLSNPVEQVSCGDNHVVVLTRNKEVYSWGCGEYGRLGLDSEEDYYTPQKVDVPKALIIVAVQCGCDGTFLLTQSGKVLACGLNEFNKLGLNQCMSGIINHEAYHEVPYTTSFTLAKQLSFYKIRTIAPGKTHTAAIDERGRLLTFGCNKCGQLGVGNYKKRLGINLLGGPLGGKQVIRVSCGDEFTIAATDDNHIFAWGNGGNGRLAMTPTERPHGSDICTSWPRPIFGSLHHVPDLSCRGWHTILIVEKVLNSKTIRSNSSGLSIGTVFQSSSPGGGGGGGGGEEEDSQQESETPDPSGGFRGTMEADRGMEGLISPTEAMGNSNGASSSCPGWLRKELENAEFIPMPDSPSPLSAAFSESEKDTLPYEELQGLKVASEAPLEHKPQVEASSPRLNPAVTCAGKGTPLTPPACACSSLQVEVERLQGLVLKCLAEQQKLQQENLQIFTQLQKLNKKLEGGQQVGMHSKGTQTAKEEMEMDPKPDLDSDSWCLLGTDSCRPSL

[11] = biological target: T4, Serine/threonine-protein kinase Nek9 (Homo sapiens); conditions: at 1 µM
[12] = biological target: Serine/threonine-protein kinase PLK1 (Homo sapiens) (UniProt P53350); conditions: at 0.1 µM
[13] = biological target: Serine/threonine-protein kinase PLK1 (Homo sapiens) (UniProt P53350); conditions: at 1 µM
[14] = biological target: T5, Dual specificity protein kinase TTK (Homo sapiens) (UniProt P33981); conditions: at 0.1 µM
T5 sequence (whole entry): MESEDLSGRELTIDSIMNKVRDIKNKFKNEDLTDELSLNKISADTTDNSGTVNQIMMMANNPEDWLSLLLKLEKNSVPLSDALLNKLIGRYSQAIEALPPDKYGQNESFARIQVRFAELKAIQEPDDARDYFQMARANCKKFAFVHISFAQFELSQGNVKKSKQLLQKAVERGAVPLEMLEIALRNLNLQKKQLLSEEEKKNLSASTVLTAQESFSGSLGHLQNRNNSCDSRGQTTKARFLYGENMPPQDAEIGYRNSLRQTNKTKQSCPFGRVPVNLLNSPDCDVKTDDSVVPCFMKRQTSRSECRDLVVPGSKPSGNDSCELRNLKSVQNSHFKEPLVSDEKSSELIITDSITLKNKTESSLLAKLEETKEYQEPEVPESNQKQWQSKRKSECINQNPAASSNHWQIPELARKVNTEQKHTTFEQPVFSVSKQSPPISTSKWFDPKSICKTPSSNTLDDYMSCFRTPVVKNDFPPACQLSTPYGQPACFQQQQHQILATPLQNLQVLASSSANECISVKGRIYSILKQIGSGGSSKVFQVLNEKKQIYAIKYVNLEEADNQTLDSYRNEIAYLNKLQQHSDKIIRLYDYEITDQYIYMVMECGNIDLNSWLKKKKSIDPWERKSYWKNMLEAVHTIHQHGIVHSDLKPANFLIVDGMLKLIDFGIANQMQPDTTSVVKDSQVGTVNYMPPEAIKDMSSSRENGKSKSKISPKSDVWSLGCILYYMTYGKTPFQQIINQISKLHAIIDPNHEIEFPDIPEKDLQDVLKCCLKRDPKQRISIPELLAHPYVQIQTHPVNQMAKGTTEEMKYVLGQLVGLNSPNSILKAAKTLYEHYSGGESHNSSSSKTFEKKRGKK

[15] = test system: T6, Receptor-type tyrosine-protein kinase FLT3 (Homo sapiens), P36888 [D835Y]; conditions: at 1 µM
T6 sequence (whole entry): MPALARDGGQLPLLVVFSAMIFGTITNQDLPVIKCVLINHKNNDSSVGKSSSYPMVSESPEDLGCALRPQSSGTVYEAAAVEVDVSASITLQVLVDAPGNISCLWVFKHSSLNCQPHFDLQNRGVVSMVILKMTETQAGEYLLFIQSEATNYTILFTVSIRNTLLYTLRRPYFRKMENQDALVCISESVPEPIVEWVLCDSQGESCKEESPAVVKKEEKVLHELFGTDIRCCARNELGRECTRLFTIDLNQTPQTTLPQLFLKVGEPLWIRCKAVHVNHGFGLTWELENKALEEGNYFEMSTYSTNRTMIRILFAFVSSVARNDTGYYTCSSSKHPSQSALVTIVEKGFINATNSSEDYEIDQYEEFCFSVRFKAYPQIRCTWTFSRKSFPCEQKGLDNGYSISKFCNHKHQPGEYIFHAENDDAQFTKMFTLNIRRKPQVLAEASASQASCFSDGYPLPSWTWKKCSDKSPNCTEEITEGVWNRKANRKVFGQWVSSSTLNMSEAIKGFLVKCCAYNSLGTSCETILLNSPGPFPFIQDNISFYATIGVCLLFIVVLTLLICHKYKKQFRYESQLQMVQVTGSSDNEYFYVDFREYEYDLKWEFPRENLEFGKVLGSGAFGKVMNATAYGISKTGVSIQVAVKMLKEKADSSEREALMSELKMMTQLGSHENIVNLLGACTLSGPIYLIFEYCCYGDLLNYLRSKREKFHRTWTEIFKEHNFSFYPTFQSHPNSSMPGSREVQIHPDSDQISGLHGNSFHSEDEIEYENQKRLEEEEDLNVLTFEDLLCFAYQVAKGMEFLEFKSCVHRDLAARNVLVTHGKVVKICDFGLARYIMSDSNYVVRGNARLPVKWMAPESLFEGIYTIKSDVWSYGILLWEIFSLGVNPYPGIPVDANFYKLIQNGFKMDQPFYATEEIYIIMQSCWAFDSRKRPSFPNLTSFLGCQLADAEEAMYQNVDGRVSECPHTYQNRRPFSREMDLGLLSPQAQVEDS

[16] = biological target: Vascular endothelial growth factor receptor 3 (Homo sapiens) (UniProt P35916); conditions: at 0.1 µM
[17] = biological target: Vascular endothelial growth factor receptor 3 (Homo sapiens) (UniProt P35916); conditions: at 1 µM
[18] = biological target: Macrophage colony-stimulating factor 1 receptor (Homo sapiens) (UniProt P07333); conditions: at 0.1 µM
[19] = biological target: Macrophage colony-stimulating factor 1 receptor (Homo sapiens) (UniProt P07333); conditions: at 1 µM
[20] = biological target: Tyrosine-protein kinase Fyn (Homo sapiens) (UniProt P06241); conditions: at 0.1 µM
Sequence of Tyrosine-protein kinase Fyn (Homo sapiens) (P06241 2-537 limits assumed): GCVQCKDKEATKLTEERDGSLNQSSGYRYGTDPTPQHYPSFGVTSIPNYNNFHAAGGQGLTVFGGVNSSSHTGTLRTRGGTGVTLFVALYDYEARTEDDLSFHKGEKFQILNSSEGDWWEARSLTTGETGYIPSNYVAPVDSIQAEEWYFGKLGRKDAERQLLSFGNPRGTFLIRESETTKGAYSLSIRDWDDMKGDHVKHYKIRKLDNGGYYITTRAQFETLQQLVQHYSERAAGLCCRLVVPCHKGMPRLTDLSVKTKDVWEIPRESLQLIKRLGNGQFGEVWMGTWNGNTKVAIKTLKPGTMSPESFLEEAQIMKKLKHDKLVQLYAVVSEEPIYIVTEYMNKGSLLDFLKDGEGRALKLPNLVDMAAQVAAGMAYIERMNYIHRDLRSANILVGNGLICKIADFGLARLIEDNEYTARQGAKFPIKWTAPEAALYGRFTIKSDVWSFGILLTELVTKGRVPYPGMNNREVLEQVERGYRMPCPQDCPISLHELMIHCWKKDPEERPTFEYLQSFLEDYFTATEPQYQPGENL

Sequence of Serine/threonine-protein kinase PLK1 (Homo sapiens) (P53350 whole entry): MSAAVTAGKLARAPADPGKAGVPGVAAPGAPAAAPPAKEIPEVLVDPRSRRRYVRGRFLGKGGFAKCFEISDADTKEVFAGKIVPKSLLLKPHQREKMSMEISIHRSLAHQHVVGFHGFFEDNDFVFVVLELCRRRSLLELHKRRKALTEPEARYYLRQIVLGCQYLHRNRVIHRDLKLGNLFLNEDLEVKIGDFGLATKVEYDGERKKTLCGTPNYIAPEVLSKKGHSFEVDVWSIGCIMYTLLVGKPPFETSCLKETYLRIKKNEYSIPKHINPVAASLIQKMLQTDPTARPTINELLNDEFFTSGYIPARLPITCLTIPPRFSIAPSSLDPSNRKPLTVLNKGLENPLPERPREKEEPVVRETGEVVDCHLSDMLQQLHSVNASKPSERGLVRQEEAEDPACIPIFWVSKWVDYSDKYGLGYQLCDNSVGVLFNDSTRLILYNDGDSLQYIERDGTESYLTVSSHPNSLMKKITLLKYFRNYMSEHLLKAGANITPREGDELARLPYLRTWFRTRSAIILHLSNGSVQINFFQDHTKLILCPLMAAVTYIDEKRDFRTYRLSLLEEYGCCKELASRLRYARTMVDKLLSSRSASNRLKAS
Sequence of Macrophage colony-stimulating factor 1 receptor (Homo sapiens) (P07333 whole entry): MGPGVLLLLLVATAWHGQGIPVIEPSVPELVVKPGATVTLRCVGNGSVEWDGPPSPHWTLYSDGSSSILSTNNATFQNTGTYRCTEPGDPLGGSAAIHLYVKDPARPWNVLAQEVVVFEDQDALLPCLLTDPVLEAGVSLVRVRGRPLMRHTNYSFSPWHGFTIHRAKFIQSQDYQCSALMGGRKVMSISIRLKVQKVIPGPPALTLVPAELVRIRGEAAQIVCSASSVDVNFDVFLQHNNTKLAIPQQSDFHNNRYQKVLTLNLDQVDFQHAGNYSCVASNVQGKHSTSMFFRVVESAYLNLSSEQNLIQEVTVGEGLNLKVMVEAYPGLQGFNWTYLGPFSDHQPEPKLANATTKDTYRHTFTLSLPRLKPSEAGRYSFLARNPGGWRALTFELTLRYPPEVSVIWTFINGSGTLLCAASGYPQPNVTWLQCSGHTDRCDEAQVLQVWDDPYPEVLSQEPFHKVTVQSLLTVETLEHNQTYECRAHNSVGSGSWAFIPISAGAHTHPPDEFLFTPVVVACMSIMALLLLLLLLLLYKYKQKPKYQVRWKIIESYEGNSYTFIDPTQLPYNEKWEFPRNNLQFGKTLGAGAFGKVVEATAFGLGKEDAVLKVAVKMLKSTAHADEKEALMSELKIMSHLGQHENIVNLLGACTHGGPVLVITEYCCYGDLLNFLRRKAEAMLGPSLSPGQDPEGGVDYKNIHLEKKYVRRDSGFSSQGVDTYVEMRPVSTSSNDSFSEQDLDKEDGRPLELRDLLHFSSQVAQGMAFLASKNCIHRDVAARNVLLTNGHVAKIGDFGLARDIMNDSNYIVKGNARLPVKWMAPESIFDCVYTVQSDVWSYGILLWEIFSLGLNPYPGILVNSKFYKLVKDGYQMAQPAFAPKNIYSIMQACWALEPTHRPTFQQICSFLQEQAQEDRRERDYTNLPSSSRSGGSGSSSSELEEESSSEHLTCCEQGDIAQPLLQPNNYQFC
Sequence of Vascular endothelial growth factor receptor 3 (Homo sapiens) (P35916 whole entry): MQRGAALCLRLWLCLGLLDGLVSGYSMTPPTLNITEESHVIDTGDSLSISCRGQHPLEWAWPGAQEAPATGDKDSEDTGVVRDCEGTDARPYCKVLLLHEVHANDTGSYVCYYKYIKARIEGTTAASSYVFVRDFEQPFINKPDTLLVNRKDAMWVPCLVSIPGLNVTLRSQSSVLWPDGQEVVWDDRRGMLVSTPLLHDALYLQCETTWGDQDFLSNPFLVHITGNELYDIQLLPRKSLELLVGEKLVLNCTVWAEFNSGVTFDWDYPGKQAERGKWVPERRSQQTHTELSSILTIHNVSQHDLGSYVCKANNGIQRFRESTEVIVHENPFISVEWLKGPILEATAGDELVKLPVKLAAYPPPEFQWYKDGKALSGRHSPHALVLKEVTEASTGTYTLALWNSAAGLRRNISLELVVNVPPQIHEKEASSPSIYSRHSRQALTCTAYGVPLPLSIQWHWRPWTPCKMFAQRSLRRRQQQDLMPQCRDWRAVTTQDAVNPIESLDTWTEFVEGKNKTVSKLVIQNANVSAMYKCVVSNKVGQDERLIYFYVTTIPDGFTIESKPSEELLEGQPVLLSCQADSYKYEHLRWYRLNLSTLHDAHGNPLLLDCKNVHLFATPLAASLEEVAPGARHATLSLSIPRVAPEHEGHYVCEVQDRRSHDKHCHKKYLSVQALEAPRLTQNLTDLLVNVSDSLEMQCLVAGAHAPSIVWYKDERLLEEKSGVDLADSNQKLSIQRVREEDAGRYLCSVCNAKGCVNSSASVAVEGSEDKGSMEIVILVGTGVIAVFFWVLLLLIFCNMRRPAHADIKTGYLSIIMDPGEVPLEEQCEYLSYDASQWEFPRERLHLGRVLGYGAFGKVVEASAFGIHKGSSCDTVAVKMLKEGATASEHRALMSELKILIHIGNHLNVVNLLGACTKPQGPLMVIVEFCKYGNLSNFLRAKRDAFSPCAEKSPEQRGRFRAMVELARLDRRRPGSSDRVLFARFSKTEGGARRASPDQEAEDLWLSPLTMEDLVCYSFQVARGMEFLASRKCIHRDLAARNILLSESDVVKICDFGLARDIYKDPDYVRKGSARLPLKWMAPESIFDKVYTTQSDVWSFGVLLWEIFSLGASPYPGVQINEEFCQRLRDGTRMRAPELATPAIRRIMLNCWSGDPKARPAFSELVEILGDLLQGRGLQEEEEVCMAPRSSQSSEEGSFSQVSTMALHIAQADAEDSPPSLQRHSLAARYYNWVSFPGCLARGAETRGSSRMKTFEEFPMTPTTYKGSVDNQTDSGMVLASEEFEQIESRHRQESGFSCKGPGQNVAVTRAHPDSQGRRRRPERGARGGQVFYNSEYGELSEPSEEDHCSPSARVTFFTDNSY
Sequence of Serine/threonine-protein kinase Nek7 (Homo sapiens) (Q8TDX7 whole entry, looked up): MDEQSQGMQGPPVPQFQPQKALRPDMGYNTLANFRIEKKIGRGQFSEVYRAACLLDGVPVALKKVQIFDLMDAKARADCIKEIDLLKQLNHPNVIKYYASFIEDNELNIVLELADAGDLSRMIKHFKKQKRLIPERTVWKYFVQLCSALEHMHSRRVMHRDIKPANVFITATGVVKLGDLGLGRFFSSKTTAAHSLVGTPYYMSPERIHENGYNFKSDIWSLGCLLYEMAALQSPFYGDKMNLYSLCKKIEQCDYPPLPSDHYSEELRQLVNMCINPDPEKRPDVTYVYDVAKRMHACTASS
Sequence of Serine/threonine-protein kinase Nek6 (Homo sapiens) (Q9HC98 whole entry): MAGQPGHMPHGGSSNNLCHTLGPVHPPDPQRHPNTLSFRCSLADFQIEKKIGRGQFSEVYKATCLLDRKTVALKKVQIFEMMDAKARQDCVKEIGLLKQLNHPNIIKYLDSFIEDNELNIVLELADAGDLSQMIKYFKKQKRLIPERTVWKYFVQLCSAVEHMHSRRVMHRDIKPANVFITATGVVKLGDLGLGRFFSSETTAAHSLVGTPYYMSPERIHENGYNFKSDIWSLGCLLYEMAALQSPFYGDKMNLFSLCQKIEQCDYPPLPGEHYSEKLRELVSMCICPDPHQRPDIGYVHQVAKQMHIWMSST

| Compound | inhibition [1] [%] | inhibition [2] [%] | inhibition [3] [%] | inhibition [4] [%] | inhibition [5] [%] | inhibition [6] [%] | inhibition [7] [%] | inhibition [8] [%] | inhibition [9] [%] | inhibition [10] [%] | inhibition [11] [%] | inhibition [12] [%] | inhibition [13] [%] | inhibition [14] [%] | inhibition [15] [%] | inhibition [16] [%] | inhibition [17] [%] | inhibition [18] [%] | inhibition [19] [%] | inhibition [20] [%] |
| --- | --- | --- | --- | --- | --- | --- | --- | --- | --- | --- | --- | --- | --- | --- | --- | --- | --- | --- | --- | --- |
| COC(=O)c1sc(-n2cnc3cc(OC)c(OC)cc32)cc1OCc1ccccc1C(F)(F)F | 8.59 | 2.43 | 0.28 | 4.46 | 3.83 | -0.01 | -1.32 | 6.92 | 4.66 | 6.87 | 7 | 3.92 | 14.4 | 12.7 | 0.96 | 8.44 | 50.2 | 16.2 | 60.9 | 15.6 |
| c1ccc(COc2ccc(Nc3ncnc4ccc(-c5ccco5)cc34)cc2)cc1 | 3.49 | 0.6 | 1.07 | 1.15 | 0.92 | -0.18 | -0.36 | -0.99 | 1.84 | 1.17 | 5.01 | 1.78 | 0.52 | 5.13 | -0.59 | 1.83 | 0.93 | -2.64 | 0.74 | 0.27 |
